Screens from PubChem BioAssay.
The list is not random: actives were taken first. Their share in the collection is about 8.8%.
HT1080NT lethal = kills 2HG-producing HT-1080-NT fibrosarcoma cells | Potency, µM (highest dose often 46.1 µM), without a hit: at the highest dose activity, negative = less viability, hits mostly cytotoxic | HT-1080-NT fibrosarcoma viability, CellTiter-Glo ATP luminescence, 48 h | AID 686970 | 1.6% of 360,000 active;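 note: NT is the 2HG producing partner of a matched IDH1 knockdown line; potency is the fitted concentration of half-maximal effect; 0% = DMSO-treated cells and -100% = media-only wells without cells; nearly all actives have a fitted effect of over 55% in size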
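HT-1080-NT; 750 cells/well; 5% FBS RPMI; 48 h compound, 37 degrees C; CellTiter-Glo luminescence; curve fitting and curve-class assignment.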
HT1080 IDH1KD tx = kills HT-1080 cells with IDH1 knockdown; HT-1080 IDH1 knockdown viability, ATP luminescence, 48 h; Potency, µM (titrated, usually from 46.1 µM), inactives show at the top dose activity, negative = toxicity, actives largely listed as cytotoxic; 2% of 360,000 active; AID 686971;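 note: potency is the fitted concentration of half-maximal effect; 0% = DMSO wells and -100% = cell-free medium wells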
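Knockdown cells (IDH1KD HT-1080) received compounds 2 h after plating at 750 cells/well and were kept 48 h at 37 °C in 5% FBS RPMI. A CellTiter-Glo luminescence read gave % activity for curve fitting.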
KB-V1 cytotox = kills drug-selected multidrug resistant KB-V1 cells | AID 1347076 | KB-V1 MDR cells viability, CellTiter-Glo, 72 h | Potency, µM (top dose mostly 46.1 µM), usual class: cytotoxic | 3.4% of 400,000 active; note: potency is the fitted concentration of half-maximal effect; nearly all actives have a fitted effect of over 60% in size
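qHTS viability screen in drug-selected KB-V1 MDR cells: 72 h compound treatment at 37 degrees C, ATP luminescence end point.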
IL-1B inflam inh = blocks inflammasome-driven IL-1 beta release; THP-1 LPS/ATP IL-1B secretion, AlphaLISA, 16 h; hits give low values; activity change, % at 57.5 µM; 4.7% of 360,000 active; AID 743279; in the data active = activity change below about -50%; inconclusive = mostly about -30% to -49%
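Secreted IL-1B measured by AlphaLISA bead assay after 16 h compound exposure of THP-1 cells; compounds (final up to 57.5 uM) added 1 h before LPS (250 ng/mL) and ATP (1.25 mM) stimulation; lower signal means less secretion.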
KB-3-1 tox = kills parental KB-3-1 adenocarcinoma cells; KB-3-1 viability, CellTiter-Glo ATP luminescence, 72 h; Potency, µM (titrated, usually from 46.1 µM), usual class: cytotoxic; 1.4% of 400,000 active; note: potency is the fitted concentration of half-maximal effect; nearly all actives have a fitted effect of over 60% in size
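Screening of KB-3-1 cells (DMEM, 10% FBS, phenol-red free) ran from lowest to highest compound concentration; after 72 h at 37 °C viability was read luminescently and curves fitted.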
An asterisk follows results filed as active; [ ] = remark or other dose. Unless noted, calls come from the whole dose curve; as a rule, active = well fitted curve in the direction sought with a large enough effect; inconclusive = small, poorly fitted or top-dose-only effect, or another doubt; inactive = no such curve, though single readings can be large; an effect the other way counts as inactive or inconclusive. Unless noted, % is set by controls: 0 for no effect and ±100 for the full control effect.

Results for Cc1ncoc1C(=O)Nc1ccc2c(c1)OCCO2 ?
HT1080NT lethal: -3%[9.24 µM]; HT1080 IDH1KD tx: inconclusive; KB-V1 cytotox: inactive; IL-1B inflam inh: 18; KB-3-1 tox: inconclusive

How did O=C(CNc1ccc(C(F)(F)F)cc1)Nc1cccc(S(=O)(=O)N2CCCC2)c1 do in these assays?
HT1080NT lethal: -10%; HT1080 IDH1KD tx: -20%; KB-V1 cytotox: inactive; IL-1B inflam inh: 26; KB-3-1 tox: inactive

How did CCNC(=O)C1(C)CCCN(Cc2noc(-c3c(C)noc3C)n2)C1 (configuration not stated) do in these assays?
HT1080NT lethal: 20%; HT1080 IDH1KD tx: 17%; KB-V1 cytotox: inactive; IL-1B inflam inh: 32; KB-3-1 tox: inactive

What do the screens show for `Cc1cc(CNC(=O)c2cccc([N+](=O)[O-])c2C)c2ccccc2n1`?
HT1080NT lethal: -29%; HT1080 IDH1KD tx: -21%; KB-V1 cytotox: 5.8µM*; IL-1B inflam inh: -10; KB-3-1 tox: inactive

Results for COc1ccc(/C=C(/NC(=O)c2ccccc2)C(=O)N2CCOCC2)cc1OC ?
HT1080NT lethal: 22%; HT1080 IDH1KD tx: 11%; KB-V1 cytotox: inactive; IL-1B inflam inh: -67*; KB-3-1 tox: inactive

What do the screens show for `CCc1ccc2[nH]c(=O)c(CN(CCN3CCCC3)C(=O)NC3CCCCC3)cc2c1`?
HT1080NT lethal: inconclusive; HT1080 IDH1KD tx: inconclusive; KB-V1 cytotox: inactive; IL-1B inflam inh: -56*; KB-3-1 tox: inactive

Results for CC1c2[nH]c3ccccc3c2CCN1C(=O)Nc1ccccc1 (configuration not stated) ?
HT1080NT lethal: inconclusive; HT1080 IDH1KD tx: inconclusive; KB-V1 cytotox: 8.2µM*; IL-1B inflam inh: -12; KB-3-1 tox: inconclusive

Results for CCC1(C)CN=C(c2ccccc2)NC1 (configuration not stated) ?
HT1080NT lethal: -2%; HT1080 IDH1KD tx: 2%; KB-V1 cytotox: inactive; IL-1B inflam inh: 8; KB-3-1 tox: inactive

What do the screens show for `O=C(NCc1ccccc1)Nc1cccn(Cc2ccc(F)cc2)c1=O`?
HT1080NT lethal: -4%; HT1080 IDH1KD tx: -18%; KB-V1 cytotox: 12µM*; IL-1B inflam inh: -6; KB-3-1 tox: inactive

What do the screens show for `COc1cc(C(=O)Nc2ccc3nc(N4CCN(C)CC4)cc(C)c3c2)cc(OC)c1OC`?
HT1080NT lethal: inconclusive; HT1080 IDH1KD tx: inconclusive; KB-V1 cytotox: inactive; IL-1B inflam inh: -5; KB-3-1 tox: inconclusive

Results for Cc1cccc(N(CC(=O)N(C)Cc2ccccc2)S(=O)(=O)c2ccccc2)c1C ?
KB-V1 cytotox: inconclusive; KB-3-1 tox: inactive

Results for Cc1cccc(C)c1N1CCN(C(=O)Nc2ccc3c(c2)OCCO3)CC1 ?
HT1080NT lethal: -5%; HT1080 IDH1KD tx: 0%; KB-V1 cytotox: 4.6µM*; IL-1B inflam inh: 1; KB-3-1 tox: inactive

Results for COCCCn1c(N)c(-c2nc3ccccc3n2C)c2nc3ccccc3nc21 ?
HT1080NT lethal: -4%[9.24 µM]; HT1080 IDH1KD tx: inconclusive; KB-V1 cytotox: inactive; IL-1B inflam inh: inconclusive; KB-3-1 tox: inactive

How did COc1cc(NC(=O)Nc2nc(C(N)CCc3ccccc3)cs2)cc(OC)c1OC (configuration not stated) do in these assays?
HT1080NT lethal: 18µM*; HT1080 IDH1KD tx: inconclusive; KB-V1 cytotox: inactive; IL-1B inflam inh: inconclusive; KB-3-1 tox: inconclusive

How did Cc1cccc(NC(=S)NCc2cccn2C)c1 do in these assays?
HT1080NT lethal: inconclusive; HT1080 IDH1KD tx: inconclusive; KB-V1 cytotox: inactive; IL-1B inflam inh: -17; KB-3-1 tox: 21µM*

Results for Nc1[nH]c(=S)nc2nnsc12 ?
KB-V1 cytotox: inactive; KB-3-1 tox: inconclusive

What do the screens show for `O=C(c1ccc2c(c1)CCC2)N1CCN(Cc2ccccc2)CC1`?
HT1080NT lethal: -6%; HT1080 IDH1KD tx: -6%; KB-V1 cytotox: inactive; IL-1B inflam inh: -18; KB-3-1 tox: inactive
